From PubChem BioAssay
This is a sample that favours compounds with a hit; in the whole collection about 6.5% have one here.
FMDV inh – High Throughput Screening for Foot and Mouth Disease Virus Antivirals; FMDV antiviral cell-based qHTS; Potency, µM (doses to about 57.9 µM), without a hit: at the highest dose activity change, negative = inhibition, hits mostly inhibitors; hit rate 1.2% among 410,000; AID 1159524, 2015; calls by dose curve; tested in HEK293T cells; note: read-out not given here; potency is the fitted concentration of half-maximal effect; nearly all actives have a fitted effect of over 45% in size
Vaccinia mCherry – qHTS for Stage-Specific Inhibitors of Vaccinia Orthopoxvirus: mCherry Reporter Primary qHTS. Vaccinia virus mCherry reporter infection, fluorescence. Potency, µM (top dose mostly 36.5 µM), inactives show at the highest dose activity change, negative = inhibition, hits mostly inhibitors. hit rate 0.63% among 310,000. AID 720579, 2013; calls by dose curve; tested in A549 cells; note: potency is the fitted concentration of half-maximal effect; nearly all actives have a fitted effect of over 35% in size
LASV entry inh – qHTS for Inhibitors of binding or entry into cells for Lassa Virus; Lassa virus pseudotype entry inhibition, cell reporter; Potency, µM (top dose mostly 37.9 µM), without a hit: top-dose activity change, negative = inhibition, usual class: inhibitors; hit rate 1.2% among 300,000; calls by dose curve; tested in HEK293 cells; note: potency is the fitted concentration of half-maximal effect; nearly all actives have a fitted effect of over 50% in size
Vaccinia Venus – qHTS for Stage-Specific Inhibitors of Vaccinia Orthopoxvirus: Venus Reporter Primary qHTS; Vaccinia virus Venus reporter expression, fluorescence; Potency, µM (top dose mostly 36.5 µM), inactives show at the highest dose activity change, negative = inhibition, actives largely listed as inhibitors; hit rate 0.46% among 330,000; AID 720580, 2013; calls by dose curve; tested in A549 cells; note: potency is the fitted concentration of half-maximal effect; nearly all actives have a fitted effect of over 30% in size
MARV entry inh – qHTS for inhibitors of binding or entry into cells for Marburg Virus | Potency, µM (highest dose often 37.8 µM), inactives show at the highest dose activity change, negative = inhibition, hits mostly inhibitors | hit rate 1.8% among 300,000 | AID 540276, 2011 | Marburg virus pseudotyped entry inhibition, cell reporter; calls by dose curve; tested in HEK293 cells; note: potency is the fitted concentration of half-maximal effect
HCMV antiviral – qHTS Assay for inhibitors of the human cytomegalovirus (HCMV) | HFF cells, HCMV-luciferase reporter, 72 h; hits give low values | hit rate 4.5% among 410,000 | activity change, negative = inhibition, % at 57.5 µM; in the data active = activity change below about -60%; inconclusive = no clear call, values can overlap the other calls; inactive = above about -39%
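Compounds were evaluated in HFFs infected with an HCMV luciferase reporter virus (MOI 1 PFU/cell). Luciferase in lysates collected 72 h post infection served as the replication measure.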
* hit, by the source's call; i = inactive; ? = inconclusive; . = no result shown; ! = not active in a repeat; [ ] = remark or other dose. % is set by controls: 0 for no effect and ±100 for the full control effect.

SMILES | FMDV inh | Vaccinia mCherry | LASV entry inh | Vaccinia Venus | MARV entry inh | HCMV antiviral
CCc1nc(N)nc(N)c1-c1ccc(Cl)cc1 | -9% | 8.9µM*! | 3.3µM* | ? | ? | -99*
CCCCCC(O)(c1ccc(OC)cc1)C(CN1CCOCC1)c1ccccc1 (stereo not given) | -29% | -26% | ? | -11% | ? | -61*
Cc1ccc(C)c(Cn2nnc3c(=O)[nH]c(C4CCN(C(=O)c5cccs5)CC4)nc32)c1 | ? | i | ? | -21% | ? | 37
CCC(C)(C)NC(=O)c1ccc(Sc2nncn2C)c([N+](=O)[O-])c1 | 6% | -6% | 6% | -13% | 5% | 18
O=C1C(C(=O)N(c2ccccc2)C2CCCCC2)C=NC2SCCN12 (stereo not given) | . | . | . | . | 16% | .
COc1cc(=O)n2c(c1C(=O)N(C)Cc1nccs1)CCN(Cc1cc3ccccc3s1)CC2 | -11% | -4% | . | 0% | . | .
Cc1ccc(NC(=O)c2ccccc2)cc1-n1cnnn1 | 25% | i | -1%[46.1 µM] | -11% | 0%[46.1 µM] | -73*
COc1ccc(-c2csc(NC(=O)Cc3cc(OC)c(OC)c(OC)c3)n2)cc1OC | 14µM* | -23% | . | -25% | ? | ?
CC(=O)CCC(C)=O | -25% | 13µM* | . | ? | . | 5
CCOc1cc2c(cc1OCC)-n1cccc1C(c1ccc(C(C)C)cc1)NC2 (stereo not given) | ? | ? | ? | -12% | ? | -68*
O=C(Nc1cccc(Cl)c1)c1ccc2c(c1)OCCO2 | ? | -14% | ? | -9% | ? | 97
O=C(O)CCN1C(=O)/C(=C/c2cn(-c3ccccc3)nc2-c2cccs2)SC1=S | 0% | -2% | -4%[46.1 µM] | 0% | ? | -61*
Cc1cccc(C)c1NC(=O)CSc1ncc2c(n1)-c1ccc(Cl)cc1N(Cc1ccccc1)S2(=O)=O | -11% | -10%[7.34 µM] | 6%[46.1 µM] | -7%[7.34 µM] | . | -99*
CCC(C)(C)NC(=O)C(c1ccc(OC)cc1)N(Cc1ccccc1)C(=O)CCC(=O)Nc1cc(C)on1 (stereo not given) | 51% | -8% | 2%[46.1 µM] | 9% | ? | -26
COc1cc([N+](=O)[O-])ccc1NC(=O)N1CCN(c2cc(-c3noc(C)n3)ccc2C)CC1 | -27% | -11% | -17%[46.1 µM] | -11% | . | -19
CCOC(=O)c1c(NC(=O)C(NCCN(C)C)c2ccccc2)sc2c1CCCC2 (stereo not given) | -16% | ? | 11µM* | -22% | ? | -26
Cc1ccc(Nc2ncnc3c2cnn3C)cc1 | 36% | -10% | . | -16% | . | 9
CC1CCN(S(=O)(=O)c2ccc(C(=O)Nc3nnc(-c4ccncc4)o3)cc2)CC1 | -12% | ? | ? | -23% | ? | -88*
COc1ccc(OC)c(C2C(C(=O)N3CCCCC3)=C(C)Nc3nc4ccccc4n32)c1 (stereo not given) | -2% | -17% | 13%[46.1 µM] | -4% | -12%[46.1 µM] | 7
O=C(C[n+]1ccccc1Br)c1ccc(I)cc1 | . | -22% | . | -12% | . | .
CN(C)C(=O)c1ccc(-c2ccc3ncnc(NCCN4CCOCC4)c3c2)cc1 | 14% | . | . | . | . | .
CCOC(=O)c1c(C)[nH]c(C)c1S(=O)(=O)NCC(=O)N1CCN(c2cc(Cl)ccc2C)CC1 | -23% | ? | ? | ? | . | -21
Cc1ccc(C(=O)N2CCN(c3nc4ccccc4n3C)CC2)cc1 | ? | . | . | . | . | -62*
Nc1ncnc(Sc2ccccc2)c1[N+](=O)[O-] | -6% | -13% | 5% | -11% | 1% | -20
COc1ccc(CCCc2nc3ccccc3[nH]2)cc1 | 28% | 60% | -17% | -8% | 14%[46.1 µM] | -36
Cc1ccc(C)c(N2CCN(C(=O)CCc3c(C)nn(-c4ccc(N5CCCC5)nn4)c3C)CC2)c1 | ? | -26% | ? | -23% | . | -63*
COCCCn1c(C)cc(C(=O)CN2c3cccc4cccc(c34)S2(=O)=O)c1C | -1% | . | . | . | . | 15
COc1ccc2nc3cc(Cl)ccc3c(C#N)c2c1 | 12% | -22% | 25% | -4% | -1%[46.1 µM] | -21
